According to the supplement of paper PMC3334620:
Whole data set: some 33,000 sequences, median “E-score (-0.5 to 0.5)” near -0.035, cut for the highest 2% near 0.34. Many of the other results were omitted from the sample, so the highest values are more common in it than they were.

Each sequence was assayed against T1, Mot3 (UniProt P54785) (assay: PBM E-score (8-mer binding enrichment) (E-score (-0.5 to 0.5)); higher = stronger / more preferred TF binding). Conditions: protein concentration: 200 nM; construct: GST-full length.
T1 sequence: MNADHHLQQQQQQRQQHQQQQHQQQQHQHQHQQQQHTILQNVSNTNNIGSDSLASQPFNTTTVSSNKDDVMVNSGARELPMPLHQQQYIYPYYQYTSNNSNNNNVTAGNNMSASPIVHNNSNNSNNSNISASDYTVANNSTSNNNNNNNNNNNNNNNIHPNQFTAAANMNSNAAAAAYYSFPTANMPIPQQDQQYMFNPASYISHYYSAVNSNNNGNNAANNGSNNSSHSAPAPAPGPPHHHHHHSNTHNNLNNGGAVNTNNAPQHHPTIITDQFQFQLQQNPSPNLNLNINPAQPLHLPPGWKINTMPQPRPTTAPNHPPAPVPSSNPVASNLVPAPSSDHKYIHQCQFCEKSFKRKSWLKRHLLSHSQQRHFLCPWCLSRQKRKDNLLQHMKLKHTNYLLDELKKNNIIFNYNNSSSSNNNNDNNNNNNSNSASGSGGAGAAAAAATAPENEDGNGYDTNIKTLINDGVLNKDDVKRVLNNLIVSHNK
Protocol: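 Universal 'all 10-mer' protein binding microarrays (Agilent AMADID 015681) probed with GST-tagged S. cerevisiae TFs (full-length or DBD) made by in vitro transcription/translation (PURExpress), about 100-200 nM. Bound TF was detected with fluorescent anti-GST. Each ungapped 8-mer (which stands for itself and its reverse complement) is scored by the PBM enrichment score (E-score), a modified Wilcoxon-Mann-Whitney statistic from -0.5 to +0.5, computed with the Universal PBM Analysis Suite. Scale: above 0.35 generally sequence-specific binding.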

Sequence | PBM E-score
CTTGCATC | -0.16
ACTTACAC | 0.217
AACACTGG | 0.00047
AGTAGGCG | 0.0255
ACCACGGC | -0.108
ATAGCGAT | -0.11
CGGTACAC | 0.00913
GACCTGCA | -0.0447
GCCCGGTA | -0.0651
GAAGGCCC | 0.122
CGAATAAC | 0.0678
ACATGTTA | 0.397
AAAGGCAA | 0.486
CAAGGAAC | 0.43
CGTGTATA | 0.4
TCGCGTAA | 0.374
CCTCTTAC | -0.0603
AGGTTGAG | 0.0336
ACCGACCC | -0.256
CGACAGAA | -0.216
CCATCTCC | -0.26
CCAGGCAA | 0.477
AGGGACCA | -0.201
CGGAAATA | -0.206
GGGCACCA | 0.171

Sequence | PBM E-score
ACGATCCA | -0.0439
CAAAGGCA | 0.479
TCGGAACA | 0.056
ACTGGCCC | -0.252
GACACGAA | 0.145
CCCTCTCG | -0.33
CATGTTAA | 0.411
AAACGCAC | 0.0986
AGTAAACA | 0.251
AAGAACGC | 0.0817
TACATAGA | 0.357
CGGGGAAC | -0.0973
GTGCGATA | -0.123
CATGTAAG | 0.398
TGAGGCAA | 0.389
GCCCCCTA | -0.355
CCTTCAAA | 0.115
GCCCTAGC | -0.184
ATAGCGCC | 0.228
ATGTAAGC | 0.267
CTTGCCTC | 0.425
CGTGTATC | 0.262
GTTTTATA | 0.101
TAAGGCGA | -0.0665
AAGGTAAC | 0.339

Sequence | PBM E-score
AGTCCCCA | -0.348
CGAGAACG | -0.206
CAGTTCCC | -0.174
GAGGAACC | 0.255
ATTATGTA | 0.339
CTAAGGAA | 0.366
CAGGCAGG | 0.306
CACATGAA | 0.185
AACATGCA | 0.324
GCCTGCGA | 0.35
ACAGGCCA | 0.296
ACGTTGTG | 0.137
GACTAAAC | 0.0174
AGGGATCC | -0.223
GAAGGAAA | 0.454
ACACGCGG | 0.252
CCAAGGAA | 0.254
AAGGATCA | 0.0089
CAACTGAA | 0.0709
TATGTTAA | 0.396
CTGTATAA | 0.0988
AGGAACCT | 0.458
AAAGGGCC | -0.132
CTACTGGC | -0.182
ACCTTAAA | -0.092

Sequence | PBM E-score
ACGAGAAC | 0.0296
ACTGTTGG | -0.221
AGAGCACC | -0.233
AAATTGGA | -0.0378
AGTTCAGC | -0.141
ACGCATCG | -0.0642
AGGCAAAC | 0.482
AGGTACCC | 0.361
ACATCTTA | 0.0996
CTATGTAA | 0.41
GCTTGTAA | 0.318
GTGACACA | 0.0545
CCGCAGGC | 0.272
AAGACATC | -0.0992
ATCACATG | 0.195
GAAGGGTA | 0.0495
CGTTGATA | 0.114
CTAGGAAC | 0.372
TCTTAACA | 0.346
CAGGAAAG | 0.432
CCGCTAAC | -0.0566
GGCCTACA | 0.00717
ATGCACTC | -0.061
CTTAGGTA | 0.139
GGCTAACC | 0.0149

Sequence | PBM E-score
CTTTTTAC | 0.21
TGGCAAAA | 0.0985
ATTTTTAA | 0.156
ACCATGTA | 0.404
GTGTGTTA | 0.348
AGCGAGAG | -0.117
AGTAAAAA | 0.16
ACTCAAAA | -0.0489
GCCGTGCA | -0.0598
ACTGTGTA | 0.349
ATGTAACC | 0.166
AACTTCCT | 0.15
AATTACCA | 0.174
CCCAGCGC | -0.0444
CAGACCGG | -0.14
CTTTGTAC | 0.193
AGTTCCTA | 0.433
AACATTTA | 0.244
GACGCAAC | -0.0695
AGCGTGAT | -0.153
AGTTATAA | 0.163
CAGGCAAA | 0.481
ATGTCCTA | -0.0455
AGCGAAGC | -0.0443
CCAATCCC | -0.127

Sequence | PBM E-score
ACCTACCA | 0.12
GTGTTTTA | 0.219
AACAGGAT | 0.0971
ATAGGTAG | 0.109
TGCTTCAA | 0.0489
GTATTCCA | 0.0481
GCACCTCC | -0.215
GCAGTCAC | 0.305
AACATGAA | 0.305
ACACACGG | 0.182
ATAGGCAG | 0.234
GGGCAACC | -0.175
AGAAGGTC | -0.0584
CGGCAACG | -0.0123
ATACAGGA | 0.173
ATCAGGCA | 0.481
CAAAGGCG | 0.233
GAGGTAAA | 0.0852
GGTACCCA | 0.00798
AGAAGGCA | 0.475
CCTTAACA | 0.315
CGACTTCC | -0.0315
ACCTGTTA | 0.167
AATGTTAA | 0.279
AACGTGCA | 0.136

Sequence | PBM E-score
AACACGTC | 0.316
AGACTTTC | -0.187
CCCAGGCA | 0.461
AGGAAAAA | 0.352
GGAGATAC | -0.137
AACAGGCA | 0.484
GTTTTACA | 0.371
AACACAAA | 0.22
ACGTGTTG | 0.338
ACATGTCA | 0.319
GCGGACAC | -0.3
GTGTAACA | 0.343
GCAGGCGC | 0.361
ATTACAAC | 0.286
CATTTGGG | -0.173
GTCATGCA | 0.0879
TAAAGTCA | 0.0168
TACATATA | 0.317
AAACATGA | 0.327
AGAGGCGA | -0.227
CAGGTACG | 0.409
ACGTACAT | 0.286
CCTGTAAA | 0.335
